High-throughput results (PubChem)
Most compounds without a hit are left out; they make up all but 19% or so of the library.
SARS PLpro yeast – inhibitors of SARS-CoV papain-like protease in yeast. Potency, µM (titrated, usually from 32.9 µM), actives largely listed as activators. S. cerevisiae expressing SARS-CoV PLpro, growth rescue. 330,000 tested, 0.19% active. AID 485353; calls by dose curve; also: nearly all actives have a fitted effect of over 55% in size
Pf growth 48h – P. falciparum growth inhibition at 48 hours (one generation); P. falciparum luciferase growth in erythrocytes, 48 h; Potency, µM (top dose mostly 28.7 µM), most hits filed as inhibitors; 310,000 tested, 5.9% active
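In quantitative HTS format, infected erythrocytes bearing luciferase-reporter parasites were treated for a single generation at 37 C. Luminescence after adding detection reagent served as the growth measure.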
Cycloheximide cs – counter-screen for Shiga toxin inhibitors: cycloheximide protein synthesis inhibition | cell reporter, cycloheximide protein synthesis inhibition counterscreen | max response, % | 300,000 tested, 12% active; in the data active = max response mostly above about 13%, no sharp cut-off; inactive = mostly below about 14%; also: read at 38.3 µM for the half of the compounds with a filed dose
Pf growth 96h – P. falciparum growth inhibition at 96 hours | Potency, µM (series often up to 28.7 µM), most hits filed as inhibitors | AID 504834 | 320,000 tested, 6.9% active | P. falciparum luciferase reporter growth, 96 h
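Readout is luminescence from an integrated firefly luciferase in P. falciparum. Red cells, 2% hematocrit and 0.05% parasitemia final, were cultured with compound through two parasite generations (96 hours) at 37 C, 5% CO2.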
AMA1 RON2 block – inhibitors of Plasmodium falciparum AMA1-RON2 interaction. AlphaScreen AMA1-biotinylated RON2 peptide binding. Potency, µM (titrated, usually from 58.2 µM), hits mostly inhibitors. 360,000 tested, 0.2% active; also: nearly all actives have a fitted effect of over 45% in size
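AMA1 (3D7) with his tag at 25 nM final met compounds first, then biotinylated RON2 peptide at 25 nM; detection used donor plus acceptor beads, 10 µg/mL apiece, read by AlphaScreen after 30 min at room temperature.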
Shiga toxin inh – Shiga toxin inhibition; Vero cells, Shiga toxin protein synthesis inhibition reporter; inhibition, % at 38.7 µM; 290,000 tested, 9.2% active; in the data active = inhibition mostly above about 28%, no sharp cut-off; inactive = mostly below about 43%
Each line names hits and unclear results; the compound was inactive in the other large screens; ! = repeats disagree. Unless noted, calls follow the shape of the dose curve; as a rule, active = well fitted curve in the direction sought with a large enough effect; inconclusive = small, poorly fitted or top-dose-only effect, or another doubt; inactive = no such curve, though single readings can be large; an effect the other way counts as inactive or inconclusive.

CCN1CCN(c2ccc(N3CCN(S(=O)(=O)c4cc([N+](=O)[O-])ccc4C)CC3)nn2)CC1	Pf growth 48h 10µM, Pf growth 96h inconclusive (no result: Cycloheximide cs, Shiga toxin inh)
CCOC(=O)c1cc2c(nc1N)CCCC2	none
c1ccc(CNc2ccc(CNc3ncn[nH]3)cc2)cc1	Cycloheximide cs 18
CCn1ccc(C(=O)Nc2ccc(N(C)C(C)=O)cc2)n1	Cycloheximide cs 22.9, Shiga toxin inh 45.5
O=C(NCC(=O)N1CC(O)CC1C(=O)N1CC(O)CC1C(=O)OCc1ccccc1)OCc1ccccc1 (stereo not drawn)	Shiga toxin inh 88
O=C(c1ccc(CS(=O)c2ccc(F)cc2)o1)N1CCN(C2CCCCC2)CC1 (stereo not drawn)	Pf growth 96h inconclusive
Cc1cc(C)c2c(N)c(C(=O)c3ccccc3)sc2n1	none
CC(C(=O)N1CCCCC1)N1C(=O)c2ccccc2C1=O (stereo not drawn)	none (no result: Pf growth 96h)
CC(C)CCNC(=O)C(c1ccc(O)cc1)N(C(=O)C1COc2ccccc2O1)c1cccc(O)c1 (stereo not drawn)	Pf growth 48h 12µM, Pf growth 96h inconclusive
O=C1C2C3c4ccccc4C(c4ccccc43)C2C(=O)N1Cc1ccccn1 (stereo not drawn)	Pf growth 96h inconclusive
O=S(=O)(O)CCCS(=O)(=O)O	none (no result: SARS PLpro yeast, Cycloheximide cs, AMA1 RON2 block, Shiga toxin inh)
CC(C)(C)NC(=O)c1ccc2nsnc2c1	none
O=C(Cn1cc(C(=O)c2ccccc2)c2ccccc21)NCc1ccco1	Cycloheximide cs 78
CC[C@@]1(c2ccccc2)NC(=O)N(C)C1=O	none (no result: SARS PLpro yeast, Cycloheximide cs, AMA1 RON2 block, Shiga toxin inh)
Cc1cccc(-n2ncc3c(NCCc4ccc(S(N)(=O)=O)cc4)ncnc32)c1	Pf growth 96h 10.4µM (no result: Pf growth 48h)
Cc1cc(C)n2c(SCC(=O)N(C)C3CCCCC3)nnc2n1	Pf growth 96h inconclusive
S=c1[nH]c2ccccc2n1CCOc1ccccc1	Pf growth 48h inconclusive, Cycloheximide cs 20.8, Pf growth 96h inconclusive (no result: Shiga toxin inh)
Cc1noc(C)c1C(=O)OCC(=O)c1cc(C)n(Cc2ccccc2Cl)c1C	Cycloheximide cs 45, Shiga toxin inh 63 (no result: Pf growth 96h)
Cn1c(SCC(=O)Nc2ccc(N3CCOCC3)c(Cl)c2)nnc1C(O)c1ccccc1 (stereo not drawn)	Pf growth 48h inconclusive
Cc1ccc(N2C(=O)/C(=C/c3ccco3)SC2=S)cc1	Cycloheximide cs 16
COc1ccc(NC(=S)c2ccccc2)cc1	Cycloheximide cs 53.4, Shiga toxin inh 71.3
CCCn1c(COc2ccccc2OC)nc2ccccc21	Cycloheximide cs 14 (no result: Shiga toxin inh)
O=C(c1ccc2nc(Cc3ccccc3F)oc2c1)N1CCCC1	Cycloheximide cs 41, Shiga toxin inh 87
Cc1sc(=NC(=O)c2ccco2)n(C)c1-c1ccc(F)cc1	Cycloheximide cs 43.6, Shiga toxin inh 126.0
N#Cc1ccc(CN2CCN(C(=O)c3ccc(S(=O)(=O)N4CCCCCC4)cc3)CC2)cc1	Pf growth 48h 13µM, Pf growth 96h inconclusive (no result: Cycloheximide cs, Shiga toxin inh)
COC(=O)[C@]12CCCCC=C1N(Cc1cccc3ccccc13)C(=O)[C@H](CC(=O)NCCc1ccccc1OC)C2	none (no result: SARS PLpro yeast, Pf growth 48h, Cycloheximide cs, Pf growth 96h, Shiga toxin inh)
Cc1ccc(C(C)C)c(OCC(=O)NN=C(CCl)CCl)c1	none (no result: AMA1 RON2 block)
O=C1Nc2ccccc2/C1=N/N=C/c1ccc(-c2ccc([N+](=O)[O-])cc2)o1	Pf growth 48h inconclusive, Pf growth 96h inconclusive
CCCS(=O)(=O)NC(=O)C1(C)CCN(C(=O)c2ccccc2Br)C1 (stereo not drawn)	none (no result: SARS PLpro yeast, Pf growth 48h, Cycloheximide cs, Pf growth 96h, Shiga toxin inh)
CC(NC(=O)CNC(=O)OCc1ccccc1)C(=O)N1CC(O)CC1C(=O)OCc1ccccc1 (stereo not drawn)	Pf growth 96h inconclusive
CCN1C(=O)[C@H]2[C@@H](c3ccc(SC4CCCCC4)c(OC)c3)N3CCCC[C@@]3(C(=O)OC)[C@H]2C1=O	Pf growth 48h 3.7µM, Pf growth 96h 12µM (no result: Cycloheximide cs, Shiga toxin inh)
O=C(NCC(=O)N1CCN(c2ccccc2F)CC1)c1ccc(Br)o1	none (no result: Cycloheximide cs, Shiga toxin inh)
COc1cccc(CN(Cc2ccco2)S(=O)(=O)c2ccc(S(=O)(=O)NCc3ccccc3)cc2)c1OC	Pf growth 48h 13.1µM
Cc1ccc(S(=O)(=O)N(C)CC(=O)OCC(=O)NC(=O)Nc2ccc3c(c2)OCCO3)cc1	Cycloheximide cs 55, Shiga toxin inh 68
c1cc[n+](CCC[n+]2ccccc2)cc1	none
O=C(Nc1ccccc1)Nc1ccc2ocnc2c1	Cycloheximide cs 42, Shiga toxin inh 67
CC(=O)NC(c1ccco1)c1cc(F)c2cccnc2c1O (stereo not drawn)	Pf growth 48h 4.1µM, Pf growth 96h inconclusive (no result: Cycloheximide cs, AMA1 RON2 block, Shiga toxin inh)
COC(=O)CNC(c1ccccc1)c1cc(C)ccc1NS(=O)(=O)c1ccc(C)cc1 (stereo not drawn)	Pf growth 48h 9.3µM, Pf growth 96h 13µM
Cc1ccc(N2NC3(CCN(C(N)=O)CC3)NC2=O)cc1	none
O=C(CCCSc1nnnn1-c1ccccc1)c1ccc(F)cc1	Pf growth 48h inconclusive (no result: AMA1 RON2 block)
COc1ccc(CNC(=O)c2cn(Cc3ccccc3F)c(=O)s2)cc1	none (no result: SARS PLpro yeast, Pf growth 48h, Cycloheximide cs, Pf growth 96h, Shiga toxin inh)
COc1cc2c(cc1OC)/C(=C/C(=O)c1cccc([N+](=O)[O-])c1)NCC2	Pf growth 48h inconclusive, Pf growth 96h inconclusive
Cc1coc2c(C)c3oc(=O)c(CCC(=O)N4CCC(C(=O)NCCCC(=O)O)(c5ccccc5)CC4)c(C)c3cc12	Pf growth 48h inconclusive, Pf growth 96h 9.3µM
Cc1ccn2c(CNCCCn3cccn3)c(C(=O)N3CCCCCC3)nc2c1	none
O=C(COC(=O)c1ccccc1O)Nc1ccc(N2CCOCC2)cc1	none (no result: Cycloheximide cs, Shiga toxin inh)
COc1ccccc1-c1nnc2sc(-c3ccc(N(C)C)cc3)nn12	Pf growth 48h inconclusive, Pf growth 96h 11.7µM
O=C(Nc1ccc(Nc2ccccc2)cc1)c1ccco1	Pf growth 48h inconclusive, Cycloheximide cs 49.1, Shiga toxin inh 139.0 (no result: Pf growth 96h)
O=C(CSc1ccccc1C(=O)O)NC1CCCCCC1	Pf growth 96h inconclusive
CC(=O)c1ccc(N2CCN(C(=O)c3cc(-c4cccnc4)nc4ccc(Br)cc34)CC2)cc1	Pf growth 48h inconclusive
CCOC(=O)/C(C#N)=C\C=C1C=CN(C)C=C1	Cycloheximide cs 35.1, Shiga toxin inh 62.8
Cn1cnnc1SCC(=O)Nc1ccc2nc(SCc3ccccc3F)sc2c1	Cycloheximide cs 50, Shiga toxin inh 165 (no result: Pf growth 96h)
O=C(N=Nc1c(O)[nH]c2ccccc12)Nc1ccccc1	none (no result: SARS PLpro yeast, Pf growth 48h, Cycloheximide cs, Pf growth 96h, Shiga toxin inh)
O=C(CN1CCN(c2ccc(O)cc2)CC1)Nc1cc(S(=O)(=O)N2CCCC2)ccc1Cl	Pf growth 48h 9.3µM, Pf growth 96h inconclusive
COc1ccc(NC(=O)CN(C)S(=O)(=O)c2ccc3c(c2)CC(C)N3C(C)=O)cc1OC (stereo not drawn)	none
CCOC(=O)c1sc(NC(=O)CCC(=O)O)nc1C	none
CCCC(=O)OCC(=O)Nc1ccc2c(c1)OCO2	Cycloheximide cs 15.2
